Screens as filed in PubChem.
This is a sample that favours compounds with a hit; in the whole collection about 4.1% have one here.
Rv3671c inh = Rv3671c (M. tuberculosis) protease inhibition | 0.048% of 320,000 active | AID 2606 | inhibition, % at 5.96 µM; in the data active = inhibition above about 38%;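 also: extracellular domain of Rv3671c used as enzyme; 0% = enzyme with DMSO and 100% = no enzyme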
UGM FP inh = blocks M. tuberculosis UGM enzyme | AID 504406 | inhibition, % at 10 µM | 0.06% of 320,000 active | purified UGM, fluorescence polarization probe displacement; in the data active = inhibition above about 10%, passing the limit was not always enough
Target sequence (P9WIQ1 whole entry, looked up): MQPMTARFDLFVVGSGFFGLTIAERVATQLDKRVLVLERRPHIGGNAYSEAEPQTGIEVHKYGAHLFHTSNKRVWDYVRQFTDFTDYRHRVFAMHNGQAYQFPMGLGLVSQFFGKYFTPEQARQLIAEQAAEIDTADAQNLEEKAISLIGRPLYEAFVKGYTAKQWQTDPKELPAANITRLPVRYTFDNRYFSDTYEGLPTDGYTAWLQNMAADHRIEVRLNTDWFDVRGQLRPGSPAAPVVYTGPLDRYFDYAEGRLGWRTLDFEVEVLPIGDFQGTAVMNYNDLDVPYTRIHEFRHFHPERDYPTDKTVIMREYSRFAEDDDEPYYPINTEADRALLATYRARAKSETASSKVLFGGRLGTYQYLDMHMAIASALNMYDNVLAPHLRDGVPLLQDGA
FBA Mtb inh = inhibitors of M. tuberculosis fructose-bisphosphate aldolase | 2.3% of 360,000 active | purified M. tuberculosis FBA, fluorescence read-out | P9WQA3 | AID 588726 | inhibition, % at 1 µM;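 also: 0% = vehicle and 100% = reference inhibitor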
BH1578 lux ind = quorum light induction in luxS cqsA deficient V. cholerae; V. cholerae BH1578 lux reporter, luminescence, 6 h; activation, % at 18.7 µM; 0.16% of 350,000 active; AID 588436; in the data active = activation mostly above about 9.7%, no sharp cut-off
GDH-TPI counter-1 = GDH-TPI coupled enzyme inhibition counter-screen; GDH-TPI coupled enzyme counterscreen, NADH absorbance; inhibition, % at 4.8 µM; 1.2% of 360,000 active; AID 588335; in the data active = inhibition above about 30%;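 also: 0% = DMSO wells and 100% = wells lacking the enzyme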
RecA splice inh = blocks M. tuberculosis RecA intein splicing; 0.75% of 290,000 active; cell-free RecA intein splicing, fluorescence; P9WHJ3; inhibition, % (no concentration beside the values); in the data active = inhibition above about 30%;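 also: 0% = vehicle wells and 100% = reference inhibitor control wells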
Mtb FBA inh conf = Mtb FBA inhibition, confirmed. inhibition, % at 1 µM. 78% of 5,600 active. AID 651616. purified M. tuberculosis FBA, fluorescence read-out. shares compounds with FBA Mtb inh;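 also: 0% = vehicle wells and 100% = reference inhibitor wells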
GDH-TPI counter-2 = counter-screen for M. tuberculosis FBA inhibitors: GDH-TPI coupled enzyme inhibition; inhibition, % at 1 µM; shares compounds with FBA Mtb inh; 81% of 5,600 active; GDH-TPI coupled enzyme counterscreen, fluorescence; in the data active = inhibition above about 10%
* hit, by the source's call; i = inactive; ? = inconclusive; nt = not tested or not shown; + = active, no number. Rule as the data show it, unless noted: active = inhibition above about 27%; inactive = the rest.

SMILES	Rv3671c inh	UGM FP inh	FBA Mtb inh	BH1578 lux ind	GDH-TPI counter-1	RecA splice inh	Mtb FBA inh conf	GDH-TPI counter-2
CCOc1ccc(Cl)cc1CSc1n[nH]c(CC)n1	-0.3	3.8	34.5*	1.4	0.5	2.1	4.7	0.3
CC(C)c1ccccc1OCC(=O)N(C)CC(=O)Nc1ccc(F)cc1	6.5	0.2	-2.2	-0.3	9.5	0.0	nt	nt
COc1cccc(OCC(=O)N2CCC3(CC2)CC(=O)c2ccccc2O3)c1	-0.8	-4.8	9.2	1.6	0.3	0.3	nt	nt
CN(CC(=O)Nc1ccc(Cl)c(S(=O)(=O)N(C)C)c1)Cc1ccccc1	3.6	-0.2	53.1*	1.3	1.5	-1.4	+	+
CCCCN1CC(N2CCN(Cc3ccccc3)CC2)CS1(=O)=O (stereo unspecified)	nt	nt	2.0	nt	nt	nt	nt	nt
C#CCn1c(=NC(=O)CN2C(=O)CCC2=O)sc2cccc(OC)c21	5.4	0.1	13.5	-2.6	2.0	-1.8	nt	nt
COc1ccc(C2C=C(C)Nc3ncnn32)cc1 (stereo unspecified)	-4.3	1.1	36.0*	i	8.1	-4.8	121.3*	106.2*
O=c1nc(-c2ccccc2)n(-c2ccccc2)[nH]1	-0.7	0.9	38.8*	-0.3	-3.8	0.8	156.5*	128.8*
O=C(CCCCCN1C(=O)c2cccc3cccc(c23)C1=O)NC1CCS(=O)(=O)C1 (stereo unspecified)	1.4	1.9	39.1*	i	11.4	-0.5	133.8*	117.0*
CCN(C(=O)c1coc(=O)c(Br)c1)c1ccc2c(c1)OCO2	-36.8	0.0	79.9*	-0.5	23.7	-2.1	+	182.6*
COc1cc2c(cc1OC)CN(Cc1cccs1)CC2	-4.0	1.1	28.7*	i	-3.2	1.1	97.7*	86.5*
CCOC(=O)/C(C#N)=C1/C=Nc2ccccc2N1	1.1	0.3	-7.3	-0.3	-1.6	nt	nt	nt
COC(=O)c1ccc(COC(=O)CSCC(=O)Nc2ccc(C)cc2C)cc1	-2.2	-1.1	3.8	-1.4	3.2	nt	nt	nt
COc1ccc(-c2ccc(-c3noc(-c4ccccc4C)n3)c(OC)n2)cc1	-14.2	-0.4	12.7	i	3.9	0.3	nt	nt
C[C@]12c3[nH]c4cc(-c5ccco5)ccc4c3CCN1C(=O)[C@@H](CC(=O)NCCN1CCOCC1)C[C@@H]2C(=O)N1CCOCC1	nt	nt	46.4*	-0.5	11.5	nt	+	+
CCOC(=O)c1ccc2[nH]c(C)cc(=O)c2c1	5.6	1.0	36.3*	0.7	13.5	0.0	+	196.2*
O=C(C1=NN(c2ccccc2)C2C(=O)N(c3cccc(Cl)c3)C(=O)C12)c1ccccc1 (stereo unspecified)	-22.1	?	-4.5	-0.3	4.9	nt	nt	nt
OC1c2c(F)cccc2N=C2CCCCCN21 (stereo unspecified)	nt	nt	48.2*	-0.4	12.4	nt	140.8*	138.2*
CCC(O)(CC)C(=O)NN(C(=O)CCl)c1ccccc1	-1.4	1.5	0.8	-0.3	0.7	12.8	nt	nt
CSc1ncc(C(=O)Nc2ccc(C(C)=O)cc2)c(C)n1	nt	-0.7	1.1	i	9.0	2.4	nt	nt
COc1ccc2cc(-c3cc(C(=O)OCC(=O)NC4CCS(=O)(=O)C4)c4ccccc4n3)ccc2c1 (stereo unspecified)	-12.9	1.3	28.1*	-0.5	11.8	-20.2	121.6*	95.9*
O=C(Nc1ccc(Cl)cn1)c1cc2c(s1)-c1ccccc1OC2	-14.8	1.6	47.3*	-0.4	11.1	-30.4	25.6	20.1*
CS(=O)(=O)N1N=C(c2ccccc2)CC1c1cccs1 (stereo unspecified)	-5.2	0.6	0.9	nt	-1.2	3.3	nt	nt
CC1=CC2=NC(=O)CC(C)(C(=O)N(CC(=O)NC(C)C)C3CCCC3)N2C=C1 (stereo unspecified)	-1.5	5.4	nt	nt	nt	-1.8	nt	nt
O=C(Nc1ccc(-c2nc3ccccc3o2)cc1)c1cc(-n2cnnc2)ccc1Cl	-20.6	1.5	8.3	i	22.9	0.0	nt	nt
CSCCC(NC(=O)c1ccccc1)C(=O)NCCc1ccc2c(c1)OCCO2 (stereo unspecified)	-5.3	1.1	6.6	i	11.7	nt	nt	nt
